# In the library only some 2.1% were active in any assay of this set; here they are far more common.
# MsrA act: bovine methionine sulfoxide reductase A activation | purified bovine MsrA, absorbance read-out | activation, % at 10.6 µM | 360,000 compounds, 0.3% hits | AID 602163; in the data active = activation above about 7.5%;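 note: 0% = vehicle and 100% = reference activator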
# MsrA inhibitor: inhibits bovine methionine sulfoxide reductase A; purified bovine MsrA, absorbance read-out; inhibition, % at 15.5 µM; 360,000 compounds, 0.75% hits;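 note: 0% = vehicle wells with enzyme and 100% = reference inhibitor wells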
# ABCB6 inh 2: inhibitors of human ABC transporter ABCB6. K562-ABCB6 porphyrin accumulation, flow cytometry, 1 h; hits give low values. fluorescence ratio to DMSO, % at 10 µM. 360,000 compounds, 0.19% hits;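 active = fluorescence ratio to DMSO below 75%, the collection mean minus 3 SD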;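 note: signal is porphyrin accumulated inside mitochondria; 100% equals median channel fluorescence of DMSO control wells; lower ratio means ABCB6 inhibition with less porphyrin fluorescence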
# Target sequence (Q9NP58 whole entry, looked up): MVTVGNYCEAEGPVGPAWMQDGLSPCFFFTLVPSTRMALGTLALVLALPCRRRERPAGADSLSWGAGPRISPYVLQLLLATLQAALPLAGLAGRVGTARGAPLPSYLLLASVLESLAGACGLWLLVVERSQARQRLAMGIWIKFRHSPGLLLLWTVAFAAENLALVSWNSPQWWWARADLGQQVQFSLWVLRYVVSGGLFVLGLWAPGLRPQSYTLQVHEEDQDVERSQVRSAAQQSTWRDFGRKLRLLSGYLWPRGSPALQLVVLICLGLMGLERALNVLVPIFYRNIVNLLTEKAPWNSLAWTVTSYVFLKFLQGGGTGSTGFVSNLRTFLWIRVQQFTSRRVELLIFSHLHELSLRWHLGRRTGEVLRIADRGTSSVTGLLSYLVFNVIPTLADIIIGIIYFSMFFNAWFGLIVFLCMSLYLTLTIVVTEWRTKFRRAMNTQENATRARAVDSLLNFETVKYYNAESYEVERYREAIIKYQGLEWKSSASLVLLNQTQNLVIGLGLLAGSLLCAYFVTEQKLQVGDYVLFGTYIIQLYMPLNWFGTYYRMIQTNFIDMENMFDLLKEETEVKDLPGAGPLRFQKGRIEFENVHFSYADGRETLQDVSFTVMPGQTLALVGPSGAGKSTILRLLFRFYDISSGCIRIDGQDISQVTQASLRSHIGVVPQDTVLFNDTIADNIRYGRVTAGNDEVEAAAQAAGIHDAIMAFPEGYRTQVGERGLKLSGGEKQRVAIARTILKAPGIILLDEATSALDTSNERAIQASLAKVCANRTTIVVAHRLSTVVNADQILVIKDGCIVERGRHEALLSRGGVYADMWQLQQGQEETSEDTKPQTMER
# SMARCA2 act: increases SMARCA2 function in MMTV reporter cells | 370,000 compounds, 1% hits | activation, % at 9.1 µM | MG213 cells, MMTV-luciferase reporter, dexamethasone, overnight; in the data active = activation above about 7.8%;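 note: 0% = vehicle wells and 100% = reference activator wells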
# MsrA conf: confirmation of bovine MsrA inhibitors. shares compounds with MsrA inhibitor. purified bovine MsrA, absorbance read-out. inhibition, % at 15.5 µM. 2,300 compounds, 41% hits;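 note: coupled to thioredoxin reductase with NADPH and selenocystamine and DMSO as substrate; 0% = vehicle only and 100% = full effect of reference inhibitor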
# Numbers without * were called inactive; nt = not tested or not shown. Cut-off read from the data, not from the text of the source, unless noted: active = inhibition above about 4.5%; inactive = the rest.
SMILES,MsrA act,MsrA inhibitor,ABCB6 inh 2,SMARCA2 act,MsrA conf
COc1cc2c(cc1OC)-c1cc(Nc3ccccc3)nc(=O)n1CC2,-3.1,5.1*,96.0,4.4,3.3
CC(/C=C/c1ccc2c(c1)OCO2)=N/NC(=O)c1ccc(C)nc1,-1.9,5.4*,100.0,-2.4,7.1*
O=C1C=C(c2ccccc2Oc2ccccc2)C[C@@H](c2ccc3c(c2)OCO3)C1,-0.8,-0.2,96.0,0.8,nt
CCOC(=O)c1c(C)[nH]sc1=S,5.0,4.9*,90.0,-2.1,2.9
COc1ccc(C(=O)/C(=C/c2cccs2)c2nc3ccccc3o2)cc1,-1.4,3.2,94.0,0.2,nt
COC(=O)[C@H](C(C)C)N(CCc1cn(CC2CCCCC2)nn1)S(=O)(=O)c1ccc(F)cc1Br,nt,nt,nt,-1.1,nt
Cc1cc(C)nc(Nc2ncc(O)n2-c2ccc(C)c(C)c2)n1,-1.0,8.0*,100.0,1.3,6.6*
Cc1ccc(C(=O)N/C(=C\c2cn(C)c3ccccc23)C(=O)N2CCOCC2)cc1,-3.9,1.9,98.0,-0.4,nt
Cc1cc(C)c[n+](-c2[nH]c(=O)sc2/C=N/N=C(\N)[S-])c1,-6.2,5.4*,90.0,-2.0,5.5*
Cc1cccc(-c2cccc3c4c([nH]c23)[C@@H]2C[C@H](N(C)C(=O)Nc3ccccc3C)[C@H]([C@H](C)O)C(=O)N2CC4)c1,nt,nt,nt,-4.2,nt
CN(C(=O)c1ccco1)c1nc(-c2ccc(Cl)cc2)cs1,-1.7,-1.1,103.0,0.8,nt
COc1ccc(/C=N/NC(=O)c2ccc(COc3cccc4cccnc34)cc2)cc1OC,-3.4,4.9*,90.0,-1.2,2.4
COc1cc(/C=N/NC(N)=O)cc([N+](=O)[O-])c1O,-12.2,4.7*,99.0,3.5,2.7
Cn1c(C(C#N)C(=O)c2ccco2)nc2ccccc21 (centres undefined),-2.6,5.1*,92.0,3.5,5.5*
CCn1cc(/C=C(\NC(=O)c2ccccc2OC)C(=O)NCCN2CCOCC2)c2ccccc21,-6.6,4.7*,98.0,-2.1,3.4
CCCCCOc1ccc(Cn2ccnc2)cc1[N+](=O)[O-],-3.8,0.8,99.0,1.4,nt
C=CCn1c(-c2ccccc2)nc(=S)c2c1CC(C)(C)OC2,-3.9,5.1*,96.0,-4.6,3.9
COc1ccccc1C1=CC(=O)C[C@H](c2ccc3c(c2)OCO3)C1,-1.0,6.3*,101.0,1.1,1.2
COCCNC(=O)Cn1cc(C(=O)c2ccco2)c2ccccc21,-4.6,7.2*,93.0,-0.7,2.5
Nc1ccc(S(=O)(=O)NC2=NCCCCC2)cc1,-1.9,0.5,95.0,-0.5,nt
CCCCOc1ccc(C(=O)NCC(=O)NCC(c2cccs2)N2CCOCC2)cc1 (centres undefined),-1.6,0.8,98.0,-3.1,nt
COc1ccc(NS(=O)(=O)c2cccc(C(=O)NNC(=O)c3cc(C)oc3C)c2)cc1,-0.6,0.7,103.0,0.1,nt
COc1ccc(/C=C\C(=O)c2c(O)ccc3c(C)cc(=O)oc23)cc1,-9.3,5.3*,105.0,2.3,4.5
N#CC(C#N)=Cc1c[nH]c(=O)c(C#N)c1Nc1ccccc1,-2.4,5.4*,105.0,-2.4,2.4
Cc1ccc(NC(=O)CSc2nnc(-c3cccnc3)n2Cc2ccco2)cc1C,nt,nt,nt,-1.9,nt
SMILES,MsrA act,MsrA inhibitor,ABCB6 inh 2,SMARCA2 act,MsrA conf
Cc1nc2ccc(NC(=O)c3ccc(F)cc3Cl)cc2c(=O)[nH]1,nt,nt,nt,-2.6,nt
NS(=O)(=O)c1ccc(N/N=C/c2ccccn2)c([N+](=O)[O-])c1,-13.1,5.9*,100.0,-0.1,4.3
CC(=O)OC12CCCN(C1)/C(=C/c1cccnc1)C2 (centres undefined),nt,nt,nt,-3.2,nt
CCOC(=O)C(C)Sc1nnc(NC(=O)c2ccc3c(c2)OCO3)s1 (centres undefined),-5.1,5.1*,99.0,-4.5,1.6
CCCc1ccc(-c2c(C)sc(N)c2C#N)cc1,-3.0,5.3*,89.0,7.6,-0.6
COc1cc(C(=O)NC2CCCCN(Cc3ccc(Cl)cc3)C2=O)cc(OC)c1OC (centres undefined),nt,nt,nt,-2.4,nt
COc1ccc(/C=C/C2=NNC(=O)CC2)cc1,-6.5,5.5*,127.0,0.8,4.7*
Cc1cc(C)nc(Nc2ncc(O)n2-c2ccc(Br)cc2)n1,-5.3,8.1*,96.0,-3.5,0.5
CCOc1ccc(N(C)S(=O)(=O)c2cc(-c3cc(C)no3)ccc2CC)cc1,-2.3,14.8*,95.0,-0.5,15.3*
COC(=O)[C@]12C[C@H](CC(=O)NCCCCc3ccccc3)C(=O)N(CCc3ccc(OC)c(OC)c3)C1=C[C@H](C(C)C)O[C@@H]2C1CC1,nt,nt,nt,-2.9,nt
Cc1ccsc1C(=O)Nc1ccc(C(=O)O)cc1,-0.7,0.2,104.0,3.5,nt
COc1ccc(Nc2cc3n(c(=O)n2)CCc2cc(OC)c(OC)cc2-3)cc1,1.3,5.5*,106.0,6.9,3.6
O=C(COC(=O)c1cc(S(=O)(=O)NCc2ccccc2)ccc1O)c1cc2ccccc2o1,-2.8,4.8*,97.0,-1.4,3.3
O=C(/C=C/c1ccc2c(c1)OCO2)N1CCOCC1,-4.0,3.5,87.0,4.8,nt
CCOC(=O)c1csc(N)n1,-4.0,-2.7,99.0,-0.4,nt
CCOc1cc(/C=N/NC(=O)C(OC)c2ccccc2)ccc1O (centres undefined),-9.0,3.8,97.0,-3.5,nt
Cc1ccc(-c2cc3onc(-c4ccccc4)c3c(=O)n2C)cc1,-1.2,-0.8,92.0,-1.4,nt
O=Cc1cn(-c2ccccc2)nc1-c1ccc(F)cc1,-2.5,12.3*,103.0,1.2,8.3*
COc1ccc(-c2cc(C(=O)OCC(=O)N3CCOCC3)c3ccccc3n2)cc1,-6.0,4.7*,98.0,0.8,1.4
Cc1nnc(Nc2ccc(F)cc2)c2ccccc12,2.8,1.1,100.0,-3.6,nt
CC(C)C1N=C(NC(=O)OCc2ccccc2)NC1=O (centres undefined) (tested in a mixture with another compound),nt,nt,nt,-4.3,nt
Cc1nnc2sc(SCc3ccc(Cl)cc3)nn2c1=O,1.4,0.9,93.0,-3.4,nt
Cn1c(=O)c2c(nc(N/N=C/c3cccs3)n2C)n(C)c1=O,-2.8,4.9*,98.0,1.2,5.7*
Cc1cc2ccccn2c1C(=O)Nc1ccccc1,-5.1,5.1*,101.0,4.5,1.8
CCn1cc(/C=C(\NC(=O)c2ccccc2)C(=O)NCCCN2CCOCC2)c2ccccc21,-3.2,4.7*,97.0,-0.5,4.2
O=C(O)c1ccccc1C(=O)Nc1ccc(Nc2ccc([N+](=O)[O-])cc2[N+](=O)[O-])cc1,-12.8,5.1*,92.0,-0.6,3.0
COC(=O)C1CN(Cc2ccc(Cl)cc2)CCS(=O)(=O)N1Cc1cn(Cc2ccc(C)cc2)nn1 (centres undefined),nt,nt,nt,-5.0,nt
O=C(OC12CCCN(C1)/C(=C/c1cccc(Cl)c1)C2)c1ccc(Cl)cc1 (centres undefined),nt,nt,nt,-3.6,nt
CC(=O)Cc1nsc(NC(=O)c2ccc(-c3ccc(F)cc3)o2)n1,-5.7,7.0*,106.0,-5.2,5.4*

# Screening data as filed in PubChem BioAssay.
